This is an account of results in the supplement of paper PMC4723716.

± gives the uncertainty stated by the source. Over roughly 9,900 compounds, “viability index relative to DMSO control” has its median near 1; the lowest 2% begin near 0.85. What follows is part of a selection rich in the lowest values, with near analogues and random picks from the rest.

For the assay, the system named is Plasmodium falciparum NF54 stage V gametocytes. Kind of assay: viability index relative to DMSO control (fraction); higher = less gametocyte killing. As to conditions: 2.5 µM, incubation time: 72 h. Put shortly:
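In 1,536-well plates, 10 µl of serum-free medium holding P. falciparum NF54 stage V gametocytes (0.75% gametocytemia, 1.25% hematocrit) received compound at 2.5 µM for 72 hr at 37°C in low oxygen. After one to two hours with 3 µl of 2.5 µM MitoTracker Red CMXRos containing 0.13% saponin, red particles of 20–70 µm2 were counted in a single field per well. Viability index is reported as the particle count over the plate mean of wells treated with solvent only.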

Where [1] appears, read: library set: Broad Institute DOS.
Setting [2] is: library set: Broad Institute Blood Stage.

`COc1ccc(S(=O)(=O)Nc2ccc3c(c2)C(=O)N([C@@H](C)CO)C[C@@H](C)[C@@H](CN(C)Cc2ccc(C(F)(F)F)cc2)OCCCC[C@H](C)O3)cc1` showed a viability index under setting [1] of 0.994 ± 0.023. Regarding `COCC(=O)N1[C@H](C#N)[C@H](c2ccccc2-c2cccc(C)c2)[C@H]1CO`, the viability index under setting [1] worked out at 1.15 ± 0.053. On to `O=C(c1cccc(F)c1)N1CC2(C1)[C@H](c1ccccc1)[C@@H](CO)N2Cc1ccccn1`, for which the viability index under setting [1] was found to be 1.13 ± 0.11.

In turn, `COCC(=O)N1C[C@@H](C)[C@H](OC)CN(C)C(=O)c2ccc(NC(=O)Nc3cccc(F)c3)cc2OC[C@@H]1C` yielded a viability index under setting [1] of 1.032 ± 0.0043. On the same count and under the same terms, the result for `Cc1noc(C)c1NC(=O)N(C)C[C@H]1Oc2ccc(NC(=O)Cc3cn(C)c4ccccc34)cc2CC(=O)N([C@H](C)CO)C[C@@H]1C` reads 1.04 ± 0.045.

`Cc1cccc(S(=O)(=O)N2C[C@H]3[C@@H](c4ccccc42)[C@H](CO)N3Cc2ccc3c(c2)OCO3)c1` showed a viability index under setting [1] of 1.01 ± 0.012. On the same count and under the same terms, to `CCCC(=O)Nc1ccc2c(c1)OC[C@H](C)N(CC1CCOCC1)C[C@@H](C)[C@H](OC)CN(C)C2=O` belongs 1.02 ± 0.039; to `C[C@H](CO)N1C[C@H](C)[C@@H](CN(C)C(=O)Nc2ccc(C(F)(F)F)cc2)Oc2c(NC(=O)c3ccc(-c4nccs4)cc3)cccc2C1=O`, 0.953 ± 0.018; to `O=C(C[C@H]1CC[C@@H]2NC[C@H](O)COC[C@H]2O1)Nc1ccc(-c2ccccc2)cc1`, 1.0439 ± 3.9e-05. Under setting [1], `COc1ccc(S(=O)(=O)Nc2ccc3c(c2)C(=O)N([C@@H](C)CO)C[C@H](C)[C@@H](CN(C)Cc2ccc(C(F)(F)F)cc2)OCCCC[C@@H](C)O3)cc1` registered a viability index of 0.829 ± 0.0097. Take `COc1ccc(S(=O)(=O)Nc2ccc3c(c2)C(=O)N([C@@H](C)CO)C[C@H](C)[C@H](CN(C)S(=O)(=O)c2ccc(Cl)cc2)OCCCC[C@@H](C)O3)cc1`: the viability index under setting [1] came out at 0.953 ± 0.064.

Compound `COc1ccc(S(=O)(=O)Nc2ccc3c(c2)C(=O)N([C@@H](C)CO)C[C@@H](C)[C@@H](CN(C)S(=O)(=O)c2ccc(Cl)cc2)OCCCC[C@H](C)O3)cc1` yielded a viability index under setting [1] of 0.911 ± 0.031. Compound `CC(=O)N1[C@H](CO)[C@@H](c2ccccc2)C12CN(Cc1ccc(Cl)cc1)C2` had a viability index under setting [1] of 1.06 ± 0.056.

Under setting [1], `C[C@@H]1CN([C@H](C)CO)C(=O)c2cccc(NC(=O)c3ccc(-c4nccs4)cc3)c2O[C@H]1CN(C)C(=O)Nc1ccc(C(F)(F)F)cc1` yielded a viability index of 0.97 ± 0.025. For `Cc1noc(C)c1S(=O)(=O)N(C)C[C@@H]1Oc2c(NC(=O)c3ccc(-c4nccs4)cc3)cccc2C(=O)N([C@H](C)CO)C[C@@H]1C`, the viability index under setting [1] was 0.978 ± 0.068. On the same count and under the same terms, the result for `COc1ccccc1NC(=O)N1C[C@@H](O)COC[C@H]2O[C@H](CC(=O)N3CCC(Cc4ccccc4)CC3)CC[C@@H]21` reads 1 ± 0.15. For `C[C@@H]1CN([C@@H](C)CO)C(=O)c2cccc(NC(=O)c3ccc(-c4nccs4)cc3)c2O[C@@H]1CN(C)C(=O)Nc1cccc2ccccc12`, the viability index under setting [2] turned out to be 0.784 ± 0.023.

For the compound `C/C=C/c1ccc([C@H]2[C@H]3CNC[C@@H]2N3S(=O)(=O)Cc2ccccc2)cc1`, the viability index under setting [1] was 1.06 ± 0.047.

Under setting [1], `C[C@@H]1CN([C@@H](C)CO)C(=O)c2cccc(NC(=O)c3ccc(-c4nccs4)cc3)c2O[C@H]1CN(C)C(=O)Nc1ccc(C(F)(F)F)cc1` registered a viability index of 1.011 ± 0.0069.

In turn, `O=C(C[C@@H]1CC[C@H]2NC[C@@H](O)COC[C@@H]2O1)Nc1ccc(-c2ccccc2)cc1` registered a viability index under setting [1] of 0.826 ± 0.077. `O=C(C[C@@H]1CC[C@@H]2NC[C@@H](O)COC[C@H]2O1)Nc1ccc(-c2ccccc2)cc1` had a viability index under setting [1] of 1.06 ± 0.024. Same read-out and setting: to `N#C[C@H]1[C@@H](c2ccccc2-c2ccc(F)cc2)[C@@H](CO)N1C(=O)Cc1cccnc1` belongs 1.15 ± 0.046; to `Cc1noc(C)c1S(=O)(=O)N(C)C[C@@H]1Oc2c(NC(=O)c3ccc(-c4nccs4)cc3)cccc2C(=O)N([C@@H](C)CO)C[C@H]1C`, 0.828 ± 0.018. Compound `COc1ccc(S(=O)(=O)Nc2ccc3c(c2)C(=O)N([C@H](C)CO)C[C@@H](C)[C@@H](CN(C)S(=O)(=O)c2ccc(Cl)cc2)OCCCC[C@@H](C)O3)cc1` had a viability index under setting [1] of 0.533 ± 0.11.

`C[C@H](CO)N1C[C@H](C)[C@H](CN(C)C(=O)Nc2ccc(C(F)(F)F)cc2)Oc2c(NC(=O)c3ccc(-c4nccs4)cc3)cccc2C1=O` registered a viability index under setting [1] of 1.04 ± 0.021. For the compound `C[C@H]1CN([C@@H](C)CO)C(=O)c2c(c3ccccc3n2C)-c2ccccc2CO[C@@H]1CN(C)C(=O)Nc1ccccc1C(F)(F)F`, the viability index under setting [1] came out at 1.009 ± 0.0034. Turning to `C[C@H]1CN([C@@H](C)CO)C(=O)c2c(c3ccccc3n2C)-c2ccccc2CO[C@H]1CN(C)Cc1cccc(C(F)(F)F)c1`, the viability index under setting [1] was found to be 0.952 ± 0.02. For `C[C@H](CO)N1C[C@H](C)[C@H](CN(C)S(=O)(=O)c2ccc([N+](=O)[O-])cc2)OCc2ccccc2-c2c(n(C)c3ccccc23)C1=O`, under setting [1], the viability index worked out at 0.969 ± 0.015. Compound `C[C@@H]1CN([C@@H](C)CO)C(=O)c2c(c3ccccc3n2C)-c2ccccc2CO[C@H]1CN(C)C(=O)Nc1ccccc1C(F)(F)F` registered a viability index under setting [1] of 0.805 ± 0.084. In turn, `N#Cc1cccc(-c2ccc([C@@H]3[C@@H](CO)N4CCCCN(Cc5ccccc5F)C[C@H]34)cc2)c1` came in with a viability index under setting [1] of 0.889 ± 0.028. The compound `C[C@@H]1CN([C@@H](C)CO)C(=O)c2c(c3ccccc3n2C)-c2ccccc2CO[C@@H]1CN(C)C(=O)Nc1ccccc1C(F)(F)F` came in with a viability index under setting [1] of 0.955 ± 0.039. For the compound `COc1ccc2c3c([nH]c2c1)[C@@H](CO)N(C[C@]31CCN(CC1)S(C)(=O)=O)C(=O)NC1CCCC1`, the viability index under setting [1] is 1.01 ± 0.02. On to `C[C@@H]1CN([C@@H](C)CO)C(=O)c2c(c3ccccc3n2C)-c2ccccc2CO[C@@H]1CN(C)S(=O)(=O)c1ccc([N+](=O)[O-])cc1`, for which the viability index under setting [1] is 0.998 ± 0.098.

In the case of `C[C@H]1CN([C@@H](C)CO)C(=O)c2c(c3ccccc3n2C)-c2ccccc2CO[C@H]1CN(C)S(=O)(=O)c1ccc(C(F)(F)F)cc1`, the viability index under setting [2] was 0.705 ± 0.04. `C[C@@H]1CN([C@@H](C)CO)C(=O)c2c(c3ccccc3n2C)-c2ccccc2CO[C@H]1CN(C)Cc1cccc(C(F)(F)F)c1` gave a viability index under setting [1] of 0.932 ± 0.15. Still for that read-out and setting: the result for `Cc1noc(C)c1S(=O)(=O)N(C)C[C@H]1OCc2ccccc2-c2c(n(C)c3ccccc23)C(=O)N([C@H](C)CO)C[C@H]1C` reads 0.948 ± 0.025; that for `COc1ccc([C@H]2C/C=C/C[C@H](C)Oc3ccccc3C(=O)N(C)[C@@H](Cc3ccccc3)C(=O)N2)c(OC)c1.COc1ccc([C@H]2C/C=C\C[C@H](C)Oc3ccccc3C(=O)N(C)[C@@H](Cc3ccccc3)C(=O)N2)c(OC)c1`, 0.861 ± 0.046. Compound `C[C@@H]1CN([C@@H](C)CO)C(=O)c2c(c3ccccc3n2C)-c2ccccc2CO[C@H]1CN(C)S(=O)(=O)c1ccc([N+](=O)[O-])cc1` had a viability index under setting [1] of 0.93 ± 0.086. Same read-out and setting: to `C[C@H](CO)N1C[C@H](C)[C@@H](CN(C)S(=O)(=O)c2ccc([N+](=O)[O-])cc2)OCc2ccccc2-c2c(n(C)c3ccccc23)C1=O` belongs 0.896 ± 0.046; to `O=S(=O)(c1cccc(F)c1)N1[C@@H]2CNC[C@H]1[C@H]2c1ccc(-c2ccccc2F)cc1`, 1.06 ± 0.051.

`C[C@@H]1CN([C@@H](C)CO)C(=O)c2c(c3ccccc3n2C)-c2ccccc2CO[C@@H]1CN(C)Cc1cccc(C(F)(F)F)c1` returned a viability index under setting [1] of 0.839 ± 0.039.

Compound `O=C(CC1CC1)N1CC(=O)N2[C@H](C1)[C@H](c1ccc(C#Cc3cccc(F)c3)cc1)[C@@H]2CO` showed a viability index under setting [1] of 0.974 ± 0.063. In turn, `C[C@H](CO)N1C[C@H](C)[C@@H](CN(C)S(=O)(=O)c2ccc(Cl)cc2)OCCCC[C@H](C)Oc2ccc(NC(=O)Nc3ccc(C(F)(F)F)cc3)cc2C1=O` came in with a viability index under setting [1] of 1.1 ± 0.11. `C[C@H](CO)N1C[C@H](C)[C@H](CN(C)S(=O)(=O)c2ccc(C(F)(F)F)cc2)OCc2ccccc2-c2c(n(C)c3ccccc23)C1=O` had a viability index under setting [2] of 0.693 ± 0.051.
